BCR signal inh: qHTS Assay to Find Inhibitors of Chronic Active B-Cell Receptor Signaling; actives 0.05% (n = 340,000); Potency, µM (highest dose often 46.1 µM), inactives show top-dose activity change, negative = inhibition, actives largely listed as inhibitors; AID 493014, 2011; ABC-DLBCL IkBa-CBG/CBR reporter, luminescence ratio, 4 h; active = well fitted inhibition curve with a large enough effect in the signal ratio, with a control signal flat, not every such curve was filed as active; inconclusive = small, poorly fitted or top-dose-only effect, or effect the other way, or a change in a side signal; the % refers to the signal ratio;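 note: potency is the fitted concentration of half-maximal effect; plate controls were basal doxycycline-induced cells for no effect and cells given 10 µM MG132 for full effect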
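Doxycycline induced both beetle luciferases in TMD8 lymphoma cells; IKK-driven degradation limits the IkappaBalpha-fused green signal, while red luminescence normalises for cell number and nonspecific effects. Compounds tested up to 46 uM, 4 hrs.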
DT40 TDP1 no CPT: qHTS for Inhibitors of human tyrosyl-DNA phosphodiesterase 1 (TDP1): qHTS in cells in absence of CPT. AID 686978, 2013. DT40 Tdp1-/- hTDP1 cells, no CPT, ATP luminescence, 48 h. Potency, µM (top dose mostly 46.2 µM), for the others: top-dose activity change, negative = growth inhibition, usual class: inhibitors. actives 15% (n = 420,000); note: potency is the fitted concentration of half-maximal effect; % is set by controls: 0 for no effect and ±100 for the full control effect; nearly all actives have a fitted effect of over 55% in size
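Stably hTDP1-transfected Tdp1-null chicken DT40 cells were treated with library compounds minus camptothecin and grown for at least 48 hr at 37 °C, after which cellular ATP was quantified by luminescence.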
SW480 rereplic: A quantitative high throughput screen for small molecules that induce DNA re-replication in SW480 colon adenocarcinoma cells. SW480 DNA re-replication, Hoechst DNA content imaging, 48 h. actives 1.8% (n = 340,000). Potency, µM (series often up to 46.1 µM), for the others: at the top dose re-replication activation, usual class: activators. AID 624297, 2012; note: potency is the fitted concentration of half-maximal effect; % of control where 0% means no effect; nearly all actives have a fitted effect of over 55% in size
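First, 250 cells per well were seeded. Next, compound or vehicle (23 nL) was pinned in, plates sat 48 hr at 37 C. Finally Hoechst was added for 40 min before fluorescence scanning.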
MCF10A rereplic: A quantitative high throughput screen for small molecules that induce DNA re-replication in MCF 10a normal breast cells. Potency, µM (highest dose often 46.1 µM), without a hit: at the top dose activity, positive = re-replication, most hits filed as activators. actives 2.9% (n = 350,000). MCF 10A DNA re-replication, Hoechst nuclear intensity, 48 h; note: potency is the fitted concentration of half-maximal effect; % of control where 0% means no effect; nearly all actives have a fitted effect of over 50% in size
DT40 TDP1 CPT: qHTS for Inhibitors of human tyrosyl-DNA phosphodiesterase 1 (TDP1): qHTS in cells in presence of CPT; chicken DT40 Tdp1-/-;hTDP1 cells + 20 nM CPT, ATP luminescence, 48 h; Potency, µM (series often up to 46.2 µM), without a hit: at the highest dose activity change, negative = growth inhibition, usual class: inhibitors; actives 12% (n = 420,000); AID 686979, 2013; note: potency is the fitted concentration of half-maximal effect; % is set by controls: 0 for no effect and ±100 for the full control effect; nearly all actives have a fitted effect of over 55% in size
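Cell growth measured by CellTiter-Glo luminescence after a minimum 48 h, 37 C compound exposure with 20 nM CPT in Tdp1-knockout DT40 cells stably expressing hTDP1, seeded 400/well; qHTS titration format.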
IL-1B inflam inh: qHTS for Inhibitors of Inflammasome Signaling: IL-1-beta AlphaLISA Primary Screen; THP-1 LPS/ATP IL-1B secretion, AlphaLISA, 16 h; stronger effect = lower value; activity change, % at 57.5 µM; actives 4.7% (n = 360,000); in the data active = activity change below about -50%; inconclusive = mostly about -30% to -49%; note: % is set by controls: 0 for no effect and ±100 for the full control effect
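THP-1 cells pretreated 1 hr with compounds (up to 57.5 uM final), then stimulated with LPS (250 ng/mL final) plus ATP (1.25 mM final); secreted IL-1B measured by AlphaLISA after 16 hr, decreased signal indicating inhibition.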
* hit, by the source's call; [ ] = another dose, or the depositor's remark. In the library only some 19% were active in any assay of this set; here they are far more common. Unless noted, calls come from the whole dose curve; as a rule, active = well fitted curve in the direction sought with a large enough effect; inconclusive = small, poorly fitted or top-dose-only effect, or another doubt; inactive = no such curve, though single readings can be large; an effect the other way counts as inactive or inconclusive.

What do the screens show for `C[C@H](CO)N1C[C@H](C)[C@@H](CN(C)C(=O)NC2CCCCC2)Oc2ccc(NS(C)(=O)=O)cc2C1=O`?
BCR signal inh: -2%; DT40 TDP1 no CPT: 3%; SW480 rereplic: -3%; MCF10A rereplic: -3%; DT40 TDP1 CPT: 20%; IL-1B inflam inh: -3

How did O=C(c1ccco1)N1CCN(C(=O)c2ccc(Br)o2)CC1 do in these assays?
DT40 TDP1 no CPT: 2%; DT40 TDP1 CPT: -8%; IL-1B inflam inh: -14

What do the screens show for `O=C(Cc1cccs1)Nc1c(C(=O)Nc2ccc(F)cc2)oc2ccccc12`?
DT40 TDP1 no CPT: -21%; DT40 TDP1 CPT: -25%

What do the screens show for `Cc1nn(Cc2ccc([N+](=O)[O-])cc2)c(=O)n1-c1ccccc1Cl`?
BCR signal inh: -3%; DT40 TDP1 no CPT: -16%; SW480 rereplic: 29%; MCF10A rereplic: 3%; DT40 TDP1 CPT: 1%; IL-1B inflam inh: 16

Results for CC1([N+](=O)[O-])COC(c2cccc3ccccc23)OC1 (centres undefined) ?
DT40 TDP1 no CPT: -3%; SW480 rereplic: inconclusive; MCF10A rereplic: -1%; DT40 TDP1 CPT: -13%; IL-1B inflam inh: 5

How did CC1=C(C(=O)N2CCCC(N3CCN(c4ccccc4C)CC3)C2)OCCO1 (centres undefined) do in these assays?
BCR signal inh: 0%; DT40 TDP1 no CPT: inconclusive; SW480 rereplic: -6%; MCF10A rereplic: 9%; DT40 TDP1 CPT: inconclusive; IL-1B inflam inh: 0

Results for Cc1cc(C)cc(NS(=O)(=O)c2csc(C(N)=O)c2)c1 ?
BCR signal inh: -1%; DT40 TDP1 no CPT: -25%; SW480 rereplic: -8%; MCF10A rereplic: 11%; DT40 TDP1 CPT: 2%; IL-1B inflam inh: 14

How did O=C(O)c1ccc2c(c1)C(=O)N([C@@H](Cc1ccc(O)cc1)C(=O)O)C2=O do in these assays?
BCR signal inh: -7%

Results for COc1ccc(C(C)(O)c2nc(-c3cccc(C(F)(F)F)c3)cs2)cc1 (centres undefined) ?
DT40 TDP1 no CPT: 18µM*; DT40 TDP1 CPT: 26µM*; IL-1B inflam inh: 0

How did Cc1cc(C)n(-c2cc(N3CCN(C(=O)c4cccc(Br)c4)CC3)ccc2[N+](=O)[O-])n1 do in these assays?
BCR signal inh: inconclusive; DT40 TDP1 no CPT: 21µM*; SW480 rereplic: -2%[9.22 µM]; MCF10A rereplic: -34%; DT40 TDP1 CPT: inconclusive; IL-1B inflam inh: inconclusive

What do the screens show for `Nc1c(-c2nc(-c3ccccc3Cl)no2)nnn1-c1ccccc1F`?
DT40 TDP1 no CPT: -17%; DT40 TDP1 CPT: -3%

How did Oc1cccc(Nc2nc(N3CCOCC3)nc(N3CCOCC3)n2)c1 do in these assays?
BCR signal inh: inconclusive; DT40 TDP1 no CPT: 8.2µM*; SW480 rereplic: inconclusive; MCF10A rereplic: 23µM*; DT40 TDP1 CPT: 5.2µM*; IL-1B inflam inh: -22

Results for O=C(CSc1nnnn1-c1ccccc1)Nc1ncc2c(n1)CC(c1ccccc1)CC2=O (centres undefined) ?
BCR signal inh: inconclusive; DT40 TDP1 no CPT: inconclusive; SW480 rereplic: inconclusive; MCF10A rereplic: inconclusive; DT40 TDP1 CPT: 16µM*; IL-1B inflam inh: 27

How did CCCCCCCCCCOc1cc2c(=O)c(C(=O)OCC)c[nH]c2cc1OCC do in these assays?
DT40 TDP1 no CPT: -19%; SW480 rereplic: -7%; MCF10A rereplic: -3%; DT40 TDP1 CPT: 2%

How did CCc1nnc2c(NCc3ccccc3OC)nc3ccccc3n12 do in these assays?
DT40 TDP1 no CPT: -7%; DT40 TDP1 CPT: -29%

How did CC(C)NC(=O)C1CCN(C(=O)N2CC(C)Oc3ccccc32)CC1 (centres undefined) do in these assays?
DT40 TDP1 no CPT: -8%; DT40 TDP1 CPT: 10%

How did O=C(c1cc2ccccc2oc1=O)N(Cc1cccs1)Cc1cccs1 do in these assays?
BCR signal inh: 16%; DT40 TDP1 no CPT: 23µM*; SW480 rereplic: 5%; MCF10A rereplic: inconclusive; DT40 TDP1 CPT: inconclusive; IL-1B inflam inh: -27

Results for Cc1cc(C)n2nc(C(=O)OCCOc3ccc(F)cc3)nc2n1 ?
BCR signal inh: -5%; DT40 TDP1 no CPT: 5%; SW480 rereplic: -4%; MCF10A rereplic: -10%; DT40 TDP1 CPT: -7%; IL-1B inflam inh: -50*

What do the screens show for `Cc1nc(Br)c(Br)n1Cc1ccccc1`?
DT40 TDP1 no CPT: 21µM*; DT40 TDP1 CPT: inconclusive; IL-1B inflam inh: 40

How did CCOc1ccc(CCNC(=O)c2ccc3c(c2)N(Cc2ccc(F)cc2)CCS3)cc1 do in these assays?
DT40 TDP1 no CPT: 15µM*; DT40 TDP1 CPT: inconclusive

How did CCc1nc2ccc(C(=O)NCCCN3CCN(c4ccccc4F)CC3)cc2nc1CC do in these assays?
BCR signal inh: 0%; DT40 TDP1 no CPT: 23µM*; SW480 rereplic: inconclusive; MCF10A rereplic: inconclusive; DT40 TDP1 CPT: inconclusive; IL-1B inflam inh: -23

What do the screens show for `Cc1ccc(S(=O)(=O)Nc2ccc(Cl)cc2C(=O)c2ccccc2)cc1`?
BCR signal inh: inconclusive; DT40 TDP1 no CPT: inconclusive; SW480 rereplic: 13%; MCF10A rereplic: inconclusive; DT40 TDP1 CPT: -24%; IL-1B inflam inh: 0

Screens deposited in PubChem by National Center for Advancing Translational Sciences (NCATS).
